Inconclusive results are not listed. Activity calls are given as the source filed them. How the source made its calls: active means hit-call score of the fitted dose curve at least 0.9, where 1 is the maximum; inconclusive means response in the unintended direction; inactive means score below 0.9.
target: Estrogen receptor (Homo sapiens) (UniProt P03372); test: CCTE_Deisenroth_AIME_384WELL_LUC_Active: CCTE's 384-well Estrogen Receptor Transactivation Assay with AIME metabolic competence (ERTA luciferase; metabolism positive), Deisenroth Lab (AID 2284030)
Sequence (P03372 whole entry, looked up): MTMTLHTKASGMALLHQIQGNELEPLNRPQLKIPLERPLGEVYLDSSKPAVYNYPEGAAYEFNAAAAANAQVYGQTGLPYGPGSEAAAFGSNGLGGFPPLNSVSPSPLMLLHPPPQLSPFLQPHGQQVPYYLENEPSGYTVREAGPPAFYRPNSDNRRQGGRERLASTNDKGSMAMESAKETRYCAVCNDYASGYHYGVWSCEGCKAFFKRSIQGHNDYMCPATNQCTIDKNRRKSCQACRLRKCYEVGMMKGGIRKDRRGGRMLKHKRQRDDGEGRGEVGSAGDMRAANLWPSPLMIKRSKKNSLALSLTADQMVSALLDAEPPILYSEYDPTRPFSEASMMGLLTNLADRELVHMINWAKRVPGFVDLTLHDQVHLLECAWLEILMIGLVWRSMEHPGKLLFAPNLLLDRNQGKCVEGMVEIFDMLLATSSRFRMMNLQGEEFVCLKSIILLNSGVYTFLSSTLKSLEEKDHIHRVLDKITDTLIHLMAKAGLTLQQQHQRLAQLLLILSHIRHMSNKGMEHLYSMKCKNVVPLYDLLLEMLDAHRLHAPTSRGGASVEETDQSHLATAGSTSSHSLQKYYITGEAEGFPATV
Experimental: CCTE_Deisenroth_AIME_384WELL (AIME metabolism assay) is a cell-based, single-readout assay that uses VM7Luc4E2, a human mammary gland/breast cell line, with measurements taken at 24 hour after chemical dosing in a 384-well plate.CCTE_Deisenroth_AIME_384WELL_LUC_Active is one of four assay components measured or calculated from the CCTE_Deisenroth_AIME_384WELL assay. It is designed to make measurements of luciferase induction, a form of inducible reporter, as detected with bioluminescence signals by luciferase-coupled ATP quantitation technology.CCTE_Deisenroth_AIME_384WELL_LUC_Active is a component of the CCTE_Deisenroth_AIME_384WELL assay that measures the effect of retroftting the VM7Luc ERTA assay with the Alginate Immobolization of Metabolic Enzymes (AIME) metabolism method. AIME is optimized to impart phase I hepatic metabolism using phenobarbital/beta-naphthoflavone induced hepatic S9 from male Sprague Dawley rats. Parent chemicals are incubated for 2 hours in the AIME assay prior to transfer to the VM7Luc ERTA assay plate. […] This endpoint evaluates reporter induction in metabolism positive mode. Using a type of inducible reporter in VM7Luc cells, gain-of-signal activity can be used to understand changes in the reporter gene as they relate to xenobiotic metabolism and the gene ESR1. This assay endpoint, CCTE_Deisenroth_AIME_384WELL_LUC_Active, was analyzed in the positive analysis fitting direction relative to 17beta-estradiol as the positive control in the ERTA assay. To generalize the intended target to other relatable targets, this assay endpoint is annotated to the nuclear receptor intended target family, where the subfamily is steroidal.
The AIME procedure consists of a preparative "pre-stamping" step using a barium chloride/poly-L-lysine (PLL) solution followed by "stamping" the lid in alginate-hepatic S9 (metabolism positive) or alginate-water (metabolism negative) to form microspheres. Once stamping is completed, the AIME lids are placed in duplicate microplates (metabolism positive or negative) containing chemical solutions and incubated for two hours to facilitate metabolic reactions. The conditioned medium, containing parent chemical or metabolites, is then transferred to the cell-based VM7Luc Estrogen Receptor Transactivation Assay (ERTA) for 24 hours. A typical experimental design tests a 10-point concentration series (0.002 - 200 uM) for 8 compounds (96-well format)1 or 32 compounds (384-well format)2 in single technical replicate. AIME assay controls include trans-stilbene (bioactivated control) and ethylparaben (bioinactivated control). ERTA assay plate controls include 17-beta estradiol (positive control) and DMSO (solvent control). Experiments typically comprise a minimum of four experimental replicates (n=4).

Row | SMILES | outcome | AC50
1 | Cc1ccc(N)cc1Cl | inactive | 
2 | O=C(Cc1ccccc1)c1ccccc1 |  | 112 µM (active)
3 | NC(=O)O | inactive | 
4 | O=C(NCO)NCO | inactive | 
5 | ClC(Cl)=C(Cl)C(Cl)=C(Cl)Cl | inactive | 
6 | CC(C)(C)c1cc(O)ccc1O |  | 0.000221 µM (active)
7 | CCCCCCCCSC(=O)Oc1cc(Cl)nnc1-c1ccccc1 | inactive | 
8 | CC(=O)C=C(C)C | inactive | 
9 | CCOP(=S)(OCC)SCSP(=S)(OCC)OCC |  | 13.4 µM (active)
10 | CNC(=O)O/N=C/C(C)(C)S(C)=O (configuration not stated) | inactive | 
11 | O=S(=O)(c1ccc(Cl)cc1)c1ccc(Cl)cc1 | inactive | 
12 | CC(=O)c1cc(C(C)(C)C)cc2c1CCC2(C)C | inactive | 
13 | OCC(O)CCl (configuration not stated) |  | 0.555 µM (active)
14 | COc1ccc(C=O)cc1 | inactive | 
15 | CCOC(=O)Nc1cccc(OC(=O)Nc2ccccc2)c1 | inactive | 
16 | [O-][Cl+2]([O-])O | inactive | 
17 | CNC | inactive | 
18 | O=C1CCCN1 | inactive | 
19 | NNC(=S)NN | inactive | 
20 | CC(C)OC(=O)Nc1ccccc1 |  | 17 µM (active)
21 | COP(=O)(OC)OC | inactive | 
22 | C=C(C)C#N | inactive | 

— PubChem BioAssay (EPA / NIEHS)
